Results taken from PubChem BioAssay AID588855 (National Center for Advancing Translational Sciences (NCATS), 2011).
About 5,000 (1.2%) of roughly 410,000 compounds were called active. Not shown: some 13% with an inconclusive outcome. Only a selection was taken, and actives are over-represented in it overall. Values without a mark were called inactive. Calls follow the shape of the dose curve; as a rule, active = well fitted inhibition curve with a large enough effect; inconclusive = small, poorly fitted or top-dose-only effect; inactive = no such curve, though single readings can be large or run the other way.
% is scaled to controls: 0 for no effect and ±100 for the full control effect; potency is read from the fitted curve at half-maximal effect.

Test: qHTS for Inhibitors of TGF-b; also: nearly all actives have a fitted effect of over 65% in size
Conditions: HepG2 CAGA-GFP TGF-b/SMAD3 reporter, GFP fluorescence, 18 h, TGF-beta stimulated, 500 pg/mL final; series mostly up to 46.1 µM; activity, negative = inhibition: at the top concentration
Procedure, shortened: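 First, reporter cells (HEPG2 CAGA-GFP) rested 2 h at 37 degrees C. Next, compounds were pinned in and TGF-beta added to 500 pg/mL final. After 18 h, GFP was imaged per cell and summed per well.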
In the case of `Cc1ccc(N2CC(NC(=O)Cc3cccs3)CC2=O)cc1` (stereo not drawn), the “activity, negative = inhibition” value is reported as -7.03%. In the case of `O=C1/C(=C/c2cccs2)SC(=S)N1C1CCS(=O)(=O)C1` (stereo not drawn), the Potency is reported as 15.8 µM (active). In the case of `Cc1cc(=O)oc2cc(OCC(=O)N3CCN(c4ccc(F)cc4)CC3)c(Cl)cc12`, the “activity, negative = inhibition” value is reported as 5.48%. For `CCCCCCCNc1ccc(/C=C/c2ccnc3ccccc23)cc1`, the “activity, negative = inhibition” value was -2.79%. With `Cc1nc2c(OCc3cccc(Cl)c3)cccn2c1N(C)CC1CC1` the “activity, negative = inhibition” value was -16.2%. With `C[C@H]1CN(c2ccc(Br)cc2)C(=O)[C@@H]1CC(=O)Nc1ccc(Br)cc1` the “activity, negative = inhibition” value was 14.4%. With `COc1ccc(CCNC(=O)c2cn(C)c3ccc(S(=O)(=O)N(C)C4CCCCC4)cc3c2=O)cc1OC` the “activity, negative = inhibition” value was 16%. For `Cc1cc(OCC(=O)Nc2ncn[nH]2)c(C)c(C)c1Br`, the “activity, negative = inhibition” value was 2.13%. With `NC(=O)C1CCN(C(=O)COc2cccc3cccnc23)CC1` the “activity, negative = inhibition” value was -2.64%. In the case of `CCc1ccc(NC(=O)N2CCN(C(=O)c3nsc4ccccc34)CC2)cc1`, the “activity, negative = inhibition” value is reported as 0%. With `Oc1cccc2cc(-c3ccncc3)cnc12` the Potency was 3.55 µM (active). With `Cc1ccc(CN2CCC(CNC(=O)c3cnn(-c4ccc(C)cc4)c3C3CCN(C(=O)OC(C)(C)C)CC3)CC2)cc1` the “activity, negative = inhibition” value was -19.3%. For `COc1cc(OC)cc(-c2nc3nc(C)c(CCC(=O)Nc4ccccc4)c(C)n3n2)c1`, the “activity, negative = inhibition” value was -0.887%. In the case of `COc1ccc(-c2cn3c(C)c(C(=O)Nc4cc(C)cc(C)c4)sc3n2)cc1`, the “activity, negative = inhibition” value is reported as 0.33%. With `Cn1c(=O)c2c(SCC(=O)NCC3CCCO3)nc(-c3ccccc3F)nc2n(C)c1=O` (stereo not drawn) the “activity, negative = inhibition” value was -1.79%. With `COc1ccc(NS(=O)(=O)c2ccc(N3CCOCC3)c(NC(=O)c3ccccc3Br)c2)cc1` the “activity, negative = inhibition” value was -32.2%. In the case of `O=S(=O)(Nc1cccc2cccnc12)c1cccc2cccnc12`, the Potency is reported as 1.78 µM (active). With `COC(=O)c1ccc(C2CC(=O)Nc3cc(OC)c(OC)cc32)cc1` (stereo not drawn) the “activity, negative = inhibition” value was 7.58%. For `Cc1ccc(-c2cnc(C3CC3)o2)cc1S(=O)(=O)Nc1cccc(C)c1C`, the “activity, negative = inhibition” value was -1.77%. For `Cc1nnc(SCc2cc(=O)c3cc(F)ccc3[nH]2)n1C`, the “activity, negative = inhibition” value was -0.0891%. For `CCCCN(C)CCCNC(=O)CN1N=C(c2ccc(OC)cc2)CCC1=O`, the “activity, negative = inhibition” value was 0%. In the case of `COc1ccc(-c2nnc(SCC(=O)Nc3ccc(C(C)C)cc3)nc2-c2ccc(OC)c(OC)c2)cc1OC`, the “activity, negative = inhibition” value is reported as 0.381%. For `CN1CCN(C2(CNC(=O)COc3ccc(C(C)(C)C)cc3)CCCCC2)CC1`, the “activity, negative = inhibition” value was -29.2%. For `CCOC(=O)c1ccc(NC(=O)c2nc(SCc3ccc(F)cc3)ncc2Cl)cc1`, the “activity, negative = inhibition” value was -12.1%. With `CCCSC(=S)NC1CCS(=O)(=O)C1` (stereo not drawn) the Potency was 11.2 µM (active). With `Cc1cc(=O)n(CC(=O)Nc2cccc([N+](=O)[O-])c2)c(-n2nc(C)cc2C)n1` the “activity, negative = inhibition” value was 0%. With `CC(NC(=O)c1cc(Sc2ccc(F)cc2F)nc2ccccc12)c1ccccc1` (stereo not drawn) the “activity, negative = inhibition” value was -13.2%. In the case of `CCN(C(=O)Cn1cc(S(=O)(=O)N2CCN(c3ccccc3F)CC2)c2ccccc2c1=O)c1ccc(C)c(C)c1`, the “activity, negative = inhibition” value is reported as -16.8%. In the case of `Cc1ccc(S(=O)(=O)c2c(Nc3cccc(Cl)c3)sc(C(=O)c3ccc4c(c3)OCO4)c2N)cc1`, the “activity, negative = inhibition” value is reported as 0.384%. With `COc1ccc(CCNC(=O)c2cc(=O)c3c(C)cc(C)cc3o2)cc1OC` the “activity, negative = inhibition” value was -1.84%. For `Cc1cc(-c2ccc(C)c(S(=O)(=O)N3c4ccccc4CC3C)c2)on1` (stereo not drawn), the “activity, negative = inhibition” value was 0%. For `Cc1ccc(Cl)cc1NC(=O)CSc1nccn1C`, the “activity, negative = inhibition” value was 1.32%. In the case of `Cc1ccc2nc(COc3ccc(NC(=O)COc4ccccc4F)cc3)cc(=O)n2c1`, the “activity, negative = inhibition” value is reported as 2.5%. With `Cc1ccc(Cn2c(CNC(=O)Cc3cccc(C)c3)nc3cccnc32)cc1` the “activity, negative = inhibition” value was -23%. For `COc1cccc2c1C(=O)c1c(O)c3c(c(O)c1C2=O)CC(O)(C(C)=NNC(=O)c1ccc(Cl)c(Cl)c1)CC3OC1CC(N)C(O)C(C)O1` (stereo not drawn), the Potency was 1.12 µM (active). For `O=C(NC1=CC(=O)c2ccccc2C1=O)c1ccccc1`, the Potency was 10 µM (active). In the case of `O=C(COC(=O)c1ccccc1OCCOc1ccccc1)Nc1cccc(Br)c1`, the “activity, negative = inhibition” value is reported as -6.6%. In the case of `Cc1ccc(-c2noc(CSc3nnc(-c4ccncc4)n3-c3ccc(F)cc3)n2)cc1`, the “activity, negative = inhibition” value is reported as 5.83%. With `Cc1nn(-c2ccc(F)cc2)c(-n2cccc2)c1C(=O)N1CCN(c2ccccc2)CC1` the “activity, negative = inhibition” value was -2.22%. In the case of `CC1CCN(c2nc3ccc(C(=O)N4CCN(c5ccccc5)CC4)cc3s2)CC1`, the “activity, negative = inhibition” value is reported as -18.9%. For `Cc1cc(Br)cn2c(Cc3ccccc3C(F)(F)F)c(C3CCCCC3)nc12`, the “activity, negative = inhibition” value was -10.6%. In the case of `Cc1onc(-c2ccc(F)cc2F)c1C(=O)Nc1cccc(C(F)(F)F)c1`, the Potency is reported as 12.6 µM (active). For `O=C(CN1C(=O)COc2ccc(S(=O)(=O)N3CCOCC3)cc21)N1CCN(c2cccc(Cl)c2)CC1`, the “activity, negative = inhibition” value was 11.3%. With `COc1ccccc1CC1(C)C(=O)Nc2ccc(OC(F)(F)F)cc21` (stereo not drawn) the Potency was 20 µM (active). In the case of `FC(F)(F)c1cc(Nc2nc3ccccc3c3nncn23)ccc1Cl`, the Potency is reported as 17.8 µM (active). For `CCOC(=O)c1c(S(=O)(=O)N2CCCC(C(=O)NCc3cccc(C)c3)C2)c(C)n(C)c1C` (stereo not drawn), the “activity, negative = inhibition” value was -37.3%. With `Cc1onc(NC(=O)c2ccc([N+](=O)[O-])o2)c1Br` the Potency was 11.2 µM (active). With `Cc1oc2ccc(O)c(CN3CCC(C)CC3)c2c1C(=O)Nc1ccccc1` the “activity, negative = inhibition” value was 17.7%.
